In the supplement of paper PMC6555819:

Tested on: PXR homodimer (NR concentration 270 nM)
Experiment: PBM binding z-score (relative to random genomic background probes); higher = stronger binding; sequences stand for … in GC…GCGATTGACAGCGTAGAATGAAGG
Method in brief: (§1)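 Random background probes are the reference for binding z-scores. These scores derive from regression-normalized fluorescence on custom Agilent 4×180K protein-binding microarrays incubated 1 h with ligand-free nuclear receptor dimers. Binding was detected with antibodies against each partner (one per run).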

Sequence | PBM binding z-score
CAAACTAGGTCACCGGAAAGTCAAAGTCCGCATG | 0.0377
TAGCCTAGGTCATTCAGGGGCCAGAATAGAAAGC | 0.043
CACACTAGGTCAAGAGGTCAAAGTCCGCTTCCCG | 3.75
CTCGAAAGGTCGTGCTCAGGTGAGTATGCCAAAC | 0.126
CAAACTAGGTCACAGAGGTCGAAGTCCGTGCGTA | 3.65
CGTCCAAGGTCAGAGAGGTCATTGAATGCCGAGT | 13.6

Tested on: RARa:RXR (NR concentration 270 nM, RXRa partner concentration 90 nM)
Experiment: as above
Method in brief: as §1

Sequence | PBM binding z-score
ATCGAAAGGTCGTGAGGTGACTATACAGAAAGGC | 4.52
AATACAGGGTCGCTAGGCCAGAGTAGGTACGAAT | 0.9
ATACCAAGGTGATCGTGAGTTCGTTGATACTAAC | 0.619
TTACCAAGGTCAGCTGAGGTCGTTGATCCAACTC | 4.4
GGAACGAGGGCATTCGAGTTGATAGCATGGCGAT | 0.423
CCTTACGGGTCACTCTAGGTTATAGCATCGGAGT | 3.43
CGTCCAAGGTAAGAGAGGTCAGTGAATGCCGAGT | 3.12
CCGACGGGGGCAGAAAGGTTACCATACCATCCGG | 3.91
TCTCGGAGGTCACGAAGGTCAGAGCTTTCCAGAG | 6.63
CTCGAAAGGTCGTCCTCAGGTGAGTATACCAAAC | 4.1
CTCGAAAGGTCGTGCTCAGGTGAGTATGCCAAAC | 4.18
CGTCCAAGGTCAGAGAGGTCATTGAATGCCGAGT | 6.68

Tested on: RARa homodimer (NR concentration 270 nM)
Experiment: as above
Method in brief: as §1

Sequence | PBM binding z-score
ATCGAAAGGTCGTGAGGTGTGTATACAGAAAGGC | 0.71
GGAACGAGGGCAAAGGTGATAGCATCTGTCGACG | 0.0137
ATATGGAGGTTAAGGGTCATTCAGGTTGGTTCGC | 3.41
ATCGAAAGGTCGTGAGGTGACTATACAGAAAGGC | 1.01
CGTCAAAGTTCAACTAAGGTAACTTAAAGCACGC | 1.76
CGGCCAAGGTCAAAGGTCAGTGAAGAGATGACGG | 4.91
ATCTCTAGGTAAAGGTCAGTGAAAGATCGATAGA | 2.88
CGTCCAAGGTCATAAGAGGTCAGTGAAGACAGAT | 4
CCTAGTTGGCCAAGGTCACACACGCTATAGGTAC | 1.5
CCTTACGGGTCACGGGGTTATAGCACGACGAGCG | 2.14
TAGCCTAGGTCATTCAGGGGTCAGTATAGAAAGC | 2.26
TCTAGTTGGTTACGGAGGTCACACACGACGGGTA | 2.34
AATACAGGGTCGCTAGGCCAGAGTAGGTACGAAT | 0.178
ATACCAAGGTGATCGTGAGTTCGTTGATACTAAC | 0.465
CGTCCAAGGTCAATGCTAGGTCACTGAAAGCATT | 2.19
TTACCAAGGTCAGCTGAGGTCGTTGATCCAACTC | 0.314
ATCGAAAGGTCGACGAGTTGAGTATACACCGTTT | 0.451
TTACAAAGGTGAGCTGAGGTCGTTGATCCAACTC | -0.325
GGAACGAGGGCATTCGAGTTGATAGCATGGCGAT | -0.292
CCGACTGGGGCAAAGGTTACCACACTCAGTACGA | 0.0195

Sequence | PBM binding z-score
CGTCAAAGTTCAACTAATGTAACGTAAAGCACGC | 2.42
CCTTACGGGTCACTCTAGGTTATAGCATCGGAGT | 0.346
GCTTACGGGTCAAAGGTTATAGTATGAATAGAAT | 0.757
CCTACAGGGCCAAAGGTCATTGATTCCAATGCTC | 2.39
TAGCCTAGGTCATGGGCCAGTTTACCACGCGAAC | -0.379
CGTCCAAGGTAAGAGAGGTCAGTGAATGCCGAGT | 0.562
CCGACGGGGGCAGAAAGGTTACCATACCATCCGG | 0.566
CCTACTGGGCCAAAGGTCAGTGATTCCAATGCTC | 1.82
AGTCAAAGTTCATCTTGGTAACGTAAGATATGCT | 1.55
ATACCAAGGTTATCGTGAGGTCGTTGATACTAAC | 1.45
TCTCGGAGGTCACGAAGGTCAGAGCTTTCCAGAG | 1.11
CCTTGCGGGTCACTGACAGGTTATAGCATTTGGA | 0.173
CTCGAAAGGTCGTCCTCAGGTGAGTATACCAAAC | -0.0286
CAAACTAGGTCACCGGAAAGTCAAAGTCCGCATG | 0.631
TAGCCTAGGTCATTCAGGGGCCAGAATAGAAAGC | -0.355
CACACTAGGTCAAGAGGTCAAAGTCCGCTTCCCG | 3.81
CTCGAAAGGTCGTGCTCAGGTGAGTATGCCAAAC | 0.00788
CAAACTAGGTCACAGAGGTCGAAGTCCGTGCGTA | 0.511
CGTCCAAGGTCAGAGAGGTCATTGAATGCCGAGT | 0.848

Tested on: RARb:RXRa (NR concentration 270 nM, RXRa partner concentration 90 nM)
Experiment: as above
Method in brief: as §1

Sequence | PBM binding z-score
ATCGAAAGGTCGTGAGGTGTGTATACAGAAAGGC | 3.97
GGAACGAGGGCAAAGGTGATAGCATCTGTCGACG | 2.72
ATATGGAGGTTAAGGGTCATTCAGGTTGGTTCGC | 3.97
ATCGAAAGGTCGTGAGGTGACTATACAGAAAGGC | 3.99
CGTCAAAGTTCAACTAAGGTAACTTAAAGCACGC | 5.39
CGGCCAAGGTCAAAGGTCAGTGAAGAGATGACGG | 6.06
ATCTCTAGGTAAAGGTCAGTGAAAGATCGATAGA | 4.53
CGTCCAAGGTCATAAGAGGTCAGTGAAGACAGAT | 5.47
CCTAGTTGGCCAAGGTCACACACGCTATAGGTAC | 3.8
CCTTACGGGTCACGGGGTTATAGCACGACGAGCG | 4.72
TAGCCTAGGTCATTCAGGGGTCAGTATAGAAAGC | 4.81
TCTAGTTGGTTACGGAGGTCACACACGACGGGTA | 3.25
AATACAGGGTCGCTAGGCCAGAGTAGGTACGAAT | 1.49
ATACCAAGGTGATCGTGAGTTCGTTGATACTAAC | 0.462
CGTCCAAGGTCAATGCTAGGTCACTGAAAGCATT | 5.33
TTACCAAGGTCAGCTGAGGTCGTTGATCCAACTC | 5.06
ATCGAAAGGTCGACGAGTTGAGTATACACCGTTT | 3.7
TTACAAAGGTGAGCTGAGGTCGTTGATCCAACTC | 3.23

Sequence | PBM binding z-score
GGAACGAGGGCATTCGAGTTGATAGCATGGCGAT | 1.73
CCGACTGGGGCAAAGGTTACCACACTCAGTACGA | 2.54
CGTCAAAGTTCAACTAATGTAACGTAAAGCACGC | 5.23
CCTTACGGGTCACTCTAGGTTATAGCATCGGAGT | 3.68
GCTTACGGGTCAAAGGTTATAGTATGAATAGAAT | 4.25
CCTACAGGGCCAAAGGTCATTGATTCCAATGCTC | 4.63
TAGCCTAGGTCATGGGCCAGTTTACCACGCGAAC | 3.82
CCTACTGGGCCAAAGGTCAGTGATTCCAATGCTC | 4.1
AGTCAAAGTTCATCTTGGTAACGTAAGATATGCT | 4.95
ATACCAAGGTTATCGTGAGGTCGTTGATACTAAC | 2.47
CCTTGCGGGTCACTGACAGGTTATAGCATTTGGA | 3.63
CTCGAAAGGTCGTCCTCAGGTGAGTATACCAAAC | 3.8
CAAACTAGGTCACCGGAAAGTCAAAGTCCGCATG | 4.72
TAGCCTAGGTCATTCAGGGGCCAGAATAGAAAGC | 4
CACACTAGGTCAAGAGGTCAAAGTCCGCTTCCCG | 5.28
CTCGAAAGGTCGTGCTCAGGTGAGTATGCCAAAC | 3.83
CAAACTAGGTCACAGAGGTCGAAGTCCGTGCGTA | 4.35
